Test results taken from paper PMC7819943, “Rice protein-binding microarrays: a tool to detect cis-acting elements near promoter regions in rice”.
The full ranking holds about 39,000 sequences; the median of “fluorescence intensity (a.u.)” is about 4,300, and the highest 2% start at about 39,000. The sample as a whole holds a higher share of the highest values than the screen did.

Target: T1, OsSMF1 (Oryza sativa, UniProt Q6ZLB0 1-436)
T1 sequence: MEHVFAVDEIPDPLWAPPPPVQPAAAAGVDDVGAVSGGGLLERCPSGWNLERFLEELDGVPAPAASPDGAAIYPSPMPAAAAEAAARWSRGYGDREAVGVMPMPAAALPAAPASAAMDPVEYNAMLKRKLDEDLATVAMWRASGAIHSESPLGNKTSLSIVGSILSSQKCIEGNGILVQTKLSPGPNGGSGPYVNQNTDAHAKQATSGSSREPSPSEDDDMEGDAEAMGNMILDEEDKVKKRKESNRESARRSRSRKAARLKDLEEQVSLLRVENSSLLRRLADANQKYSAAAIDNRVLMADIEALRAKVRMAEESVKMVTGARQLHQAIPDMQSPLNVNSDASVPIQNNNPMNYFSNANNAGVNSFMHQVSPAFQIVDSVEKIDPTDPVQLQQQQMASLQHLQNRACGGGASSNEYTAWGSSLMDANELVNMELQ
Test: protein-binding microarray (RPBM); PBS, 2% BSA, 51.3 ng/ul salmon testes DNA, 50 uM zinc acetate, 200 nM TF, 25 C, 1 h; high values mean tight binding
Conditions: protein: recombinant; tags: N-terminal polyhistidine and DsRed monomer fusion (pET32a); chain copies: 2; label: CyDye5-dUTP incorporated in the synthesized complementary strand; 3' TTTTT single-stranded linker to array surface; dsDNA, one strand shown
Procedure, shortened: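 Transcription factors were made in E. coli BL21-CodonPlus as N-terminal fusions to a polyhistidine tag and DsRed, then purified on Ni–NTA. After primer extension with Cy5-dUTP and blocking with 2% BSA, a custom Agilent array was exposed for 1 h at 25 °C to 200 nM protein in PBS, 2% BSA, salmon testes DNA and 50 µM zinc acetate. Washed arrays were scanned on an Axon 4000B, and the binding signal is per-feature fluorescence intensity in arbitrary units.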

Sequence	binding signal
TATATATATATATATATATAAAGTGTATGACATGTGATCACGGAGTCACCTAGTGCAG	3970 fluorescence intensity (a.u.)
AGTAGCAAAACCTGTTTGTAGAGGAAATTATTATAGTGTTCGGAGTCACCTAGTGCAG	53700 fluorescence intensity (a.u.)
CCTTGCCGCCGGCCAATTTATTGACTCACCGAGAAGTTTGCGGAGTCACCTAGTGCAG	5600 fluorescence intensity (a.u.)
CTGTTTCGCTGACGTGACGCCTACGTGGCATCCCAGTCATCGGAGTCACCTAGTGCAG	40300 fluorescence intensity (a.u.)
ACATGTGGGTCCTGTTGACATGTAGGTGCCACCTTGGCATCGGAGTCACCTAGTGCAG	4440 fluorescence intensity (a.u.)
CGCTGCGGGGAGTCGGCGCTTCGTCGGAGGCGGCGGGGCGCGGAGTCACCTAGTGCAG	3230 fluorescence intensity (a.u.)
GTCCAGATTCGTTGTACTAGAATATGTCAGATCCAGTCCTCGGAGTCACCTAGTGCAG	3410 fluorescence intensity (a.u.)
CCGGCCCAACACCACTAACACGTTCAGCCCCAATCCCCAACGGAGTCACCTAGTGCAG	42400 fluorescence intensity (a.u.)
TGGTGGTGGAAATTTTGGAAATCGTGAGGGCTACACATACCGGAGTCACCTAGTGCAG	3550 fluorescence intensity (a.u.)
GCCGCCGCCGCCGGAGAAGATGATGGTGCCGCTGGATCCGCGGAGTCACCTAGTGCAG	43500 fluorescence intensity (a.u.)
CACCTTCTTCAAGCTCCCTCCTCTGAAGCCTCTTCTTCTTCGGAGTCACCTAGTGCAG	34900 fluorescence intensity (a.u.)
CCCGCCGTCGCCGGGGAAGACGACACGCCCGCCGTCCTTGCGGAGTCACCTAGTGCAG	3580 fluorescence intensity (a.u.)
ATTGACGCGCCTCGGTATTACCTCACTAGCTGCGTCATTGCGGAGTCACCTAGTGCAG	6460 fluorescence intensity (a.u.)
TGAGAGAGAATTGCATTTTATGACATGCCCATATGATGATCGGAGTCACCTAGTGCAG	17600 fluorescence intensity (a.u.)
AAATCACACCCACGCTCGTGCCCATTGGGTCGGGTATCCGCGGAGTCACCTAGTGCAG	3550 fluorescence intensity (a.u.)
CGCTGCTGAGTGCTGACTCCTTCGCCCTCCTCCTCACTTTCGGAGTCACCTAGTGCAG	7650 fluorescence intensity (a.u.)
TATTGATTGATTGGTTAGTACTACAGTACTGTAGGAGTGGCGGAGTCACCTAGTGCAG	29800 fluorescence intensity (a.u.)
CCCACATCGCTCCGCGTCATTAGATTTAGCACTTTATCTTCGGAGTCACCTAGTGCAG	5240 fluorescence intensity (a.u.)
CGCGGCGCGCACACGCCATGCCGGCATGCCGTGGCATACCCGGAGTCACCTAGTGCAG	3990 fluorescence intensity (a.u.)
AATTGGGATCAAAGCCTTCATGTTCATAGCAAATCAAGAGCGGAGTCACCTAGTGCAG	45900 fluorescence intensity (a.u.)
GCCCAGCGTGCACGGCGCGACGGACTCGCGCGGCACTAGCCGGAGTCACCTAGTGCAG	5790 fluorescence intensity (a.u.)

Sequence	binding signal
TAGTAGATCTAGTATTTTATCTTTAGTCCATCTACCGAGCCGGAGTCACCTAGTGCAG	28500 fluorescence intensity (a.u.)
GGCGGCCACGGGCTCCGGCGGAGGGCGGCGTGGTGGCGGCCGGAGTCACCTAGTGCAG	14400 fluorescence intensity (a.u.)
ATGCAAAAGATATATAGGCTTGTTTTACTGAAGGTGGCTTCGGAGTCACCTAGTGCAG	39100 fluorescence intensity (a.u.)
TGTTGTGCTGGTTGGTTCCAGATCTAACAGTGACAGTGCGCGGAGTCACCTAGTGCAG	4380 fluorescence intensity (a.u.)
GAGCAGCCAGCTCGCCAAGCCTAGCCATTCTTGATCTCTTCGGAGTCACCTAGTGCAG	3280 fluorescence intensity (a.u.)
GGATATGTATAACAATGTGGGTCAGCAATATTGAACTATGCGGAGTCACCTAGTGCAG	3650 fluorescence intensity (a.u.)
TGCTATGCATACGACTCAGCTGTCCGACTCATGTATGAATCGGAGTCACCTAGTGCAG	3720 fluorescence intensity (a.u.)
CAATCCCCTAGCCTCGCCACCCGCCACGTGTCGTCCCGCGCGGAGTCACCTAGTGCAG	13500 fluorescence intensity (a.u.)
GACCAAGATGACAAAGATTACTATTATACTGATGATAACCCGGAGTCACCTAGTGCAG	34100 fluorescence intensity (a.u.)
TTTAATGATCTTATAAATTGTAATGCTGATAGGTGGTTATCGGAGTCACCTAGTGCAG	3590 fluorescence intensity (a.u.)
GAGAGAAGAGGGGAAAAGAGAGAGGAGTTTGATGACGTGGCGGAGTCACCTAGTGCAG	39300 fluorescence intensity (a.u.)
ATGGGGAATCTGGCACCTTTGGCTACTGGTGATTCAGTGTCGGAGTCACCTAGTGCAG	3510 fluorescence intensity (a.u.)
CCAAAGCTGCGCAGCACCCTGAACGGCACCACACCACGGACGGAGTCACCTAGTGCAG	57400 fluorescence intensity (a.u.)
GCTTGCTGCTGCTGCTGCTGATAGTTTAGCTTGAGAGAGCCGGAGTCACCTAGTGCAG	22700 fluorescence intensity (a.u.)
TTATTTTGGAACTGGACCTATCTAATTTCTCCTAGTCAGACGGAGTCACCTAGTGCAG	3780 fluorescence intensity (a.u.)
TTAGCCATTGCTACTTGCTTGCAGCGCGCGTGTCGGCTAGCGGAGTCACCTAGTGCAG	25300 fluorescence intensity (a.u.)
TCGAAGAAGCCCTTTATTTCTCTTTTCGATACTCACACAACGGAGTCACCTAGTGCAG	3260 fluorescence intensity (a.u.)
TAGTCCAATCCATCGTGTTTCCACGTGGCGACCCAACCCCCGGAGTCACCTAGTGCAG	40000 fluorescence intensity (a.u.)
TTTGGCATACCTGGAGCAGATCAGGCAGCACATGGCGAGGCGGAGTCACCTAGTGCAG	25600 fluorescence intensity (a.u.)
ACCACATCCACTGCCGCGCCACGCCTCTCGGCCGCCACACCGGAGTCACCTAGTGCAG	3770 fluorescence intensity (a.u.)
AAATGGCCTTGCACACCTTGTCATTGAAATTAAGAACAAACGGAGTCACCTAGTGCAG	6400 fluorescence intensity (a.u.)
